Test results as given in the supplement of paper PMC6555819.

Legend:
Experiment in all cases: PBM binding z-score (relative to random genomic background probes); higher = stronger binding; sequences stand for … in GC…GCGATTGACAGCGTAGAATGAAGG
[1] = system: FXR:RXRa (NR concentration 270 nM, RXRa partner concentration 90 nM)
Method in brief: (§1)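 Random background probes are the reference for binding z-scores. These scores derive from regression-normalized fluorescence on custom Agilent 4×180K protein-binding microarrays incubated 1 h with ligand-free nuclear receptor dimers. Binding was detected with antibodies against each partner (one per run).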

[2] = system: LXRa:RXRa (NR concentration 270 nM, RXRa partner concentration 90 nM)
Method in brief: as §1

[3] = system: LXRa homodimer (NR concentration 270 nM)
Method in brief: as §1

[4] = system: LXRb:RXRa (NR concentration 270 nM, RXRa partner concentration 90 nM)
Method in brief: as §1

[5] = system: LXRb homodimer (NR concentration 270 nM)
Method in brief: as §1

[6] = system: PPARa:RXRa (NR concentration 270 nM, RXRa partner concentration 90 nM)
Method in brief: as §1

[7] = system: PPARg:RXRa (NR concentration 180 nM, RXRa partner concentration 90 nM)
Method in brief: as §1

[8] = system: PPARg:RXRa 270nM:90nM, anti-RXR (NR concentration 270 nM, RXRa partner concentration 90 nM)
Method in brief: as §1

[9] = system: PPARg:RXRa 30nM:10nM, anti-RXR (NR concentration 30 nM, RXRa partner concentration 10 nM)
Method in brief: as §1

[10] = system: PPARg:RXRa 90nM:30nM, anti-RXR (NR concentration 90 nM, RXRa partner concentration 30 nM)
Method in brief: as §1

[11] = system: PPARg:RXRa DBDmut IVT, anti-RXR (DBD mutation: RXRa K156A/R161A, NR concentration 270 nM, RXRa partner concentration 90 nM)
Method in brief: as §1

[12] = system: PPARg:RXRa IVT, anti-PPARg (NR concentration 270 nM, RXRa partner concentration 90 nM)
Method in brief: as §1

[13] = system: PPARg DBDmut:RXRa IVT, anti-PPARg (DBD mutation: PPARg1 K132A/R137A, NR concentration 270 nM, RXRa partner concentration 90 nM)
Method in brief: as §1

[14] = system: PPARg DBDmut IVT, anti-PPARg (DBD mutation: PPARg1 K132A/R137A, NR concentration 270 nM)
Method in brief: as §1

[15] = system: PPARg homodimer (NR concentration 180 nM)
Method in brief: as §1

[16] = system: PXR:RXRa (NR concentration 270 nM, RXRa partner concentration 90 nM)
Method in brief: as §1

[17] = system: PXR homodimer (NR concentration 270 nM)
Method in brief: as §1

[18] = system: RARa:RXR (NR concentration 270 nM, RXRa partner concentration 90 nM)
Method in brief: as §1

[19] = system: RARa homodimer (NR concentration 270 nM)
Method in brief: as §1

[20] = system: RARb:RXRa (NR concentration 270 nM, RXRa partner concentration 90 nM)
Method in brief: as §1

Sequence | PBM binding z-score [1] | PBM binding z-score [2] | PBM binding z-score [3] | PBM binding z-score [4] | PBM binding z-score [5] | PBM binding z-score [6] | PBM binding z-score [7] | PBM binding z-score [8] | PBM binding z-score [9] | PBM binding z-score [10] | PBM binding z-score [11] | PBM binding z-score [12] | PBM binding z-score [13] | PBM binding z-score [14] | PBM binding z-score [15] | PBM binding z-score [16] | PBM binding z-score [17] | PBM binding z-score [18] | PBM binding z-score [19] | PBM binding z-score [20]
ATACCAAGGTGATCGTGAAGTCGTTGATACTAAC | 0.402 | 0.225 | 0.0745 | 0.448 | -0.0277 | 0.429 | 0.37 | 0.481 | -0.0865 | 0.2 | 0.462 | 1.26 | 0.643 | 0.615 | 0.766 | 0.468 | -0.0567 | 0.548 | 0.427 | 0.582
TCTAGCAGGCCAGAGGGTCACTCACGAGGTACGG | 0.586 | 0.658 | -0.609 | 1.13 | -1.2 | 2.2 | 1.46 | 2.63 | 1.82 | 2.54 | 0.776 | 0.783 | -0.376 | -1.19 | 1.31 | 1.51 | -0.605 | 2.52 | -0.397 | 2.25
CAAACTAGGTTAAAGGTCAAAGTCGAGCCAACCA | 6.87 | 6.3 | 5.27 | 6 | 2.67 | 7.07 | 13.2 | 11 | 14.1 | 13.4 | 7.78 | 8.2 | 3.63 | 3.37 | 5.35 | 6.11 | 1.51 | 7.9 | 3.41 | 4.76
TCTGCTAGGTCAGTTGGTCCGCTAACGAGCTGCC | 0.769 | 0.595 | -0.724 | 0.186 | 0.781 | 0.869 | -0.334 | 1.28 | 1.13 | 0.949 | 2.64 | 2.46 | 0.84 | 0.95 | -0.535 | -0.0468 | -0.863 | -0.00908 | -1.31 | 3.12
ATACCAAGGTGATCGTGAGGTCGGTGATACTAAC | 0.882 | 0.302 | 0.1 | 0.211 | -0.161 | 0.78 | 0.426 | -0.213 | -0.123 | -0.222 | 0.199 | 1.12 | -0.398 | 0.469 | 0.85 | 0.944 | 0.32 | 0.998 | 0.866 | 1.11
TCGAGTAGGCTAGGGGCATTCAGAATGGCGTCGA | -0.172 | -0.557 | -0.903 | -0.262 | -1.16 | 0.162 | -0.111 | 0.716 | 0.676 | 0.504 | 0.831 | -0.362 | -1.38 | -1.61 | -0.968 | -0.194 | -0.983 | -0.131 | -1 | 0.171
TCTAGTTGGTCACGGAGGTCAGACACGACGGGTA | 2.17 | 2.33 | 1.51 | 2.23 | 0.127 | 2.88 | 2.45 | 2.97 | 3.26 | 3.11 | 2.48 | 3.14 | 0.816 | 0.0631 | 2.07 | 2.96 | 0.703 | 2.79 | 0.955 | 3.26
GCTTGTAGCTCAAGGTTAAGAAAGACTAAGCTAA | -0.0638 | 0.559 | -0.361 | 0.165 | -0.751 | 0.893 | -0.394 | 0.557 | -0.472 | 0.243 | -0.582 | -0.296 | -0.734 | -0.739 | -0.599 | 0.28 | -0.587 | 0.556 | -0.601 | 0.721
CGTCAAAGTTCAAGGTAACGGAACAGAAAGCAGC | 6.15 | 5.59 | 2.26 | 3.12 | 0.735 | 4.63 | 4.57 | 5.32 | 2.47 | 4.21 | 0.343 | 2.24 | 0.485 | 0.919 | 1.96 | 3.99 | 2.13 | 3.36 | 1.04 | 5.07
TCTATTAGTTGAAGTGCAACCGACGAGTCCGTTT | 0.802 | 0.953 | 0.178 | 0.755 | 0.464 | 1.02 | -0.119 | 2.15 | 3.77 | 2.88 | 2.28 | 0.306 | 0.956 | 1 | 0.829 | 0.982 | 1.24 | 0.832 | 0.781 | 0.825
AATACAGGGTCATCGTAGGCCAGAGGACGCACAG | 7.28 | 6.5 | 2.24 | 4.6 | 1.25 | 5.96 | 6.68 | 6.34 | 3.12 | 4.94 | 2.45 | 4.1 | 1.52 | 0.83 | 2 | 4.85 | 0.696 | 4.98 | 0.699 | 4.41
TCTAGTTGGTCACGGAGGTCACCCACGACGGGTA | 3.16 | 3.23 | 2.36 | 2.91 | 0.635 | 3.67 | 3.23 | 4.07 | 3.3 | 3.64 | 2.32 | 4.17 | 1.19 | 1.25 | 3.92 | 4.61 | 1.6 | 4.66 | 1.42 | 3.89
TCTATTAGTTGATTAGGGCAACCGCAACAGCGGA | 0.86 | 0.405 | 0.129 | 0.329 | 0.245 | 1.06 | 0.368 | 1.95 | 3.34 | 2.72 | 2.2 | 1.59 | 0.83 | 0.659 | 0.498 | 0.281 | 0.274 | 0.408 | 0.676 | 0.729
GCAGACAGGTTAAACGCAGGTAACTCAGGGTGGC | 0.61 | 1.65 | -0.225 | 0.687 | -0.662 | 1.7 | 0.69 | 0.222 | -0.592 | -0.245 | 0.14 | -0.197 | -0.311 | -1.1 | -0.225 | 0.235 | -0.788 | 1.11 | -0.374 | 1.12
